Measurements: PubChem BioAssay AID504840 (Johns Hopkins Ion Channel Center, 2011)
Hit rate of the full screen: of about 1,500 compounds, about 890 (59%) were called active.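 The calls were made as follows: active = inhibition of the choline-evoked signal at any tested dose together with a fitted dose-response curve; inactive = no inhibition at any dose or no curve.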 The set was probably picked from earlier hits. Not all results are given here. Potency and affinity values are given separately.

target: High affinity choline transporter 1 (Homo sapiens) (UniProt Q9GZV3); assay: CHT inhibitors, dose response, cell-based, 5-point CRC, membrane potential dye (AID 504840); conditions: HEK293-CHT, choline-induced depolarization, CHT with LV-to-AA double alanine mutation; series mostly up to 37 µM; inhibition: at the top concentration;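 also: 0% = buffer-only response and 100% = EC90 choline response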
Sequence (Q9GZV3 whole entry, looked up): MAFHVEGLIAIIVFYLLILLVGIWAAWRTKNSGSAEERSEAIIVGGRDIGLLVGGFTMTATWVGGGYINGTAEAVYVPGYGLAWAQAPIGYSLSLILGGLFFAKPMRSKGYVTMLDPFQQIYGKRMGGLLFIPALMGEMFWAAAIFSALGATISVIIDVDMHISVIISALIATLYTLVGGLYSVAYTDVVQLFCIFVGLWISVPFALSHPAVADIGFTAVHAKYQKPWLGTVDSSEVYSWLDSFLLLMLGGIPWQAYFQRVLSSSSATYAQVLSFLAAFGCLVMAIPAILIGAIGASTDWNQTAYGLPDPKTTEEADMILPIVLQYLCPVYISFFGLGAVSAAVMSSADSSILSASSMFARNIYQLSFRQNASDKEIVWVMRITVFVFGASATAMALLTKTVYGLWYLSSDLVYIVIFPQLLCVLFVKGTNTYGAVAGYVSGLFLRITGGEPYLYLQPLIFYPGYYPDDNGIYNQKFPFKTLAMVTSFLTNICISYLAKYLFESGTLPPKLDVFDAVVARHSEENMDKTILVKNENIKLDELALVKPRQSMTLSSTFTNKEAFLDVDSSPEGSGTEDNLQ

inhibition, inactive:
Cc1ccc(S(=O)(=O)NC2=C(N3CCN(Cc4ccccc4)CC3)C(=O)c3ccccc3C2=O)cc1 32.5%
COc1cc(/C=C2/S/C(=N/S(=O)(=O)Cc3ccccc3)NC2=O)c([N+](=O)[O-])cc1OC 47.3%
COc1ccc(NC(=O)CSc2nccn2Cc2ccccc2)cc1 46.5%
CCN(C(=O)c1cc2c(=O)n3ccccc3nc2n1CCCOC)C1CCCCC1 37.4%
O=C(NCCCn1ccnc1)C(=O)c1cn(CC(=O)N2CCCCCC2)c2ccccc12 57.4%
O=C(c1cn(-c2ccccc2)nc1-c1ccc(Cl)cc1)N1CCOCC1 15.1%
N/C(=N\O)c1ccc(N2CCN(c3ncccc3C(F)(F)F)CC2)nc1 45.6%
O=S(=O)(NCc1csc(-c2cccs2)n1)c1ccc(Cl)cc1 32.1%
Cc1ccc(S(=O)(=O)N2[C@@H](c3ccc(F)cc3)C(C(=O)O)=CC[C@H]2c2ccc(C(C)C)cc2)cc1 40.1%
CCn1c(N2CCN(S(=O)(=O)c3ccc(Cl)cc3)CC2)nc2ccccc21 55.8%
CCOc1ccc([C@@H]2CC=C(C(=O)O)[C@H](c3cccc(Cl)c3)N2S(=O)(=O)c2ccc(C)cc2)cc1 9.24%
COc1ccccc1OCC(=O)NCCS(=O)(=O)N1CCN(c2ccccc2)CC1 27.9%
CCCCn1c(SCC(=O)Nc2cccc(OC)c2)nc2ccc(N3CCOCC3)cc2c1=O 38.3%
CCOC(=O)c1ccc(CC(=O)c2ccc(O)cc2O)o1 31.9%
CCCc1cc(C(=O)Cc2ccc(F)cc2)c(O)cc1O 51.2%
Cc1ccc(-n2c(C)cc(=O)cc2C)c(C)c1 44.1%
CCCOc1ccc(C(=O)NNC(=S)NC(=O)c2ccco2)cc1 59.3%
CC[C@H](C)[C@H](NC(=O)c1ccc(Cl)cc1)C(=O)OCC(=O)c1ccc2c(c1)NC(=O)CO2 37%
CCCCNC(=O)/C(C#N)=C/c1ccc(-c2ccc(S(=O)(=O)N3CCOCC3)cc2)o1 27.3%
CC(NC(=O)/C(C#N)=C/c1ccc([N+](=O)[O-])o1)c1ccccc1 (configuration not stated) 49.6%
Cc1ccc(N=Cc2cc(Cc3ccccc3Cl)cc([N+](=O)[O-])c2O)c(O)c1 43.4%
CN1C[C@@H]2C(c3ccc(C(F)(F)F)cc3)C3(c4cccnc4)CC2(C3)[C@H]1c1ccccc1 (some centres not stated) 37.1%
COc1cc(C(CCN2CCCCC2)c2c(OC)cc(OC)c3c(-c4ccccc4)cc(=O)oc23)cc(OC)c1OC (configuration not stated) 59.1%
CCN(CC(=O)NCc1cccs1)S(=O)(=O)c1ccc(C(C)C)cc1 51.1%
Cc1ccc(C(=O)CSc2n[nH]c(-c3ccco3)n2)cc1C 36.4%
COCCCn1c(SCC(=O)Nc2sc3c(c2C#N)CCCC3)nnc1-c1ccncc1 26.6%
CS(=O)(=O)n1nc(OC(=O)c2cccc3ccccc23)cc1N 40.2%
COc1ccc(Cc2nnc(NC(=O)c3ccccc3[N+](=O)[O-])s2)cc1 56.9%
O=C(O)c1ccccc1NSc1ccccc1[N+](=O)[O-] 34.3%
COc1cc(OC)c2c(-c3ccccc3)cc(=O)oc2c1C(CCN1CCCCC1)c1ccc(N(C)C)cc1 (configuration not stated) 49.8%
COc1cc(OC)c2c(-c3ccccc3)cc(=O)oc2c1C(CCN1CCCCC1)c1ccc2c(c1)OCO2 (configuration not stated) 56.1%
COc1ccc(C(CCN2CCCC(C)C2)c2c(OC)cc(OC)c3c(-c4ccccc4)cc(=O)oc23)cc1 (configuration not stated) 41.5%
COc1ccc(C(CCN2CCCC2)c2c(OC)cc(OC)c3c(-c4ccccc4)cc(=O)oc23)cc1 (configuration not stated) 49.9%
COc1cc(OC)c2c(-c3ccccc3)cc(=O)oc2c1C(CCN1CCCC1)c1ccc2c(c1)OCO2 (configuration not stated) 53.8%
COc1cc(OC)c2c(-c3ccccc3)cc(=O)oc2c1C(CCN1CCCC(C)C1)c1ccc(N(C)C)cc1 (configuration not stated) 42.6%
O=C(Nc1nonc1-c1ccc(Cl)cc1)c1ccco1 15.7%
Cc1ccc[n+](CC(=O)Nc2cc(C(F)(F)F)ccc2N2CCOCC2)c1 72.7%
COc1ccc(N(C)S(=O)(=O)c2cccc(C(=O)NC3CCC(C)CC3)c2)cc1 (configuration not stated) 22.7%
CC(=O)N1CCN(S(=O)(=O)c2cccc(C(=O)NC3CCC(C)CC3)c2)CC1 (configuration not stated) 19.6%
CN1CCN(S(=O)(=O)c2cccc(C(=O)NC3CCCc4ccccc43)c2)CC1 (configuration not stated) 60.3%
CC1CCCC(NC(=O)c2cccc(N3CCCC3=O)c2)C1C (configuration not stated) 46%
Cc1cc(C)nc(SCc2cc(=O)c(OC(=O)c3cc([N+](=O)[O-])ccc3Cl)co2)n1 75.3%
O/N=C/c1ccnc(SCc2ccccc2)n1 35.9%
Cc1ccnc(SCc2cc(=O)c(OC(=O)c3ccc(S(=O)(=O)N(C)C)cc3)co2)n1 61.1%
CCCCNS(=O)(=O)c1ccc2nc(SCC(=O)c3ccccc3OC)[nH]c2c1 71.7%
Cc1cc(=O)[nH]c(SCC(=O)c2ccc(C)c(C)c2)n1 58.9%
C=CCNS(=O)(=O)c1ccc(N2C(=O)c3ccccc3C2=O)cc1 16.9%
CC(NC(=O)c1ccc(N2CCNCC2)c([N+](=O)[O-])c1)C12CC3CC(CC(C3)C1)C2 (configuration not stated) 54.6%
Cc1[nH]n(-c2cccc(Cl)c2)c(=O)c1-c1ccccc1 41.6%
COc1ccc2c(c1)CC(C)C/C2=N\NC(=O)c1ccco1 (configuration not stated) 29.7%
CCC(CC)Nc1ccc(C(CC(N)=O)NC(=O)c2ccccc2)cc1[N+](=O)[O-] (configuration not stated) 62.7%
NC(=O)CC(NC(=O)c1ccc(Br)cc1)c1ccc(N2CCCCCC2)c([N+](=O)[O-])c1 (configuration not stated) 44.8%
NC(=O)CC(NC(=O)c1ccccc1)c1ccc(N2CCc3ccccc3C2)c([N+](=O)[O-])c1 (configuration not stated) 64.7%
NC(=O)CC(NC(=O)c1ccc(Br)cc1)c1ccc(N2CCCCCCC2)c([N+](=O)[O-])c1 (configuration not stated) 30.9%
COC(=O)CCCCCCCCCC[N+]1(C)CCCCC1 61.3%
O=S(=O)(Nc1nc2ccccc2s1)c1ccc(Br)s1 28%
COc1ccc(CN2CCN(CC=C(C)C)C(CCO)C2)cc1Cn1cccn1 (configuration not stated) 27.2%
O=C(O)c1ccc(-c2nc(-c3ccccc3Cl)cs2)cc1 47.3%
O=C(O)c1ccc(/C=C2\COc3ccccc3C2=O)cc1 63.5%
Cc1cc(C)c2nc(N3CCCN(C(=O)c4cnccn4)CC3)c(C#N)cc2c1 61.6%
Cc1ccc(Nc2nnc(-c3ccc(N4CCOCC4)c([N+](=O)[O-])c3)c3ccccc23)cc1 36.8%
CN1/C(=C\C=Nc2cc(S(=O)(=O)N3CCOCC3)ccc2N2CCOCC2)C(C)(C)c2ccccc21 71.3%
